Screens: PubChem, National Center for Advancing Translational Sciences (NCATS)
uPA generation: cell surface uPA generation inhibition; cell surface uPA generation assay, qHTS; Potency, µM (highest dose often 38.3 µM), most hits filed as inhibitors; 330,000 tested, 0.31% active; AID 540303; active means well fitted inhibition curve with a large enough effect; inconclusive means small, poorly fitted or top-dose-only effect; inactive means no such curve, though single readings can be large or run the other way; tested in mouse RAW 264.7 cells; further: nearly all actives have a fitted effect of over 55% in size
ClpP mod: qHTS Assay for Activators of ClpP. ATP-dependent Clp protease proteolytic subunit (Bacillus subtilis (strain 168)), P80244. purified B. subtilis ClpP, FRET peptide cleavage, 20 min. Potency, µM (top dose mostly 57.5 µM). 340,000 tested, 1.9% active. AID 651965, 2013; active means well fitted falling curve with a large enough effect; inconclusive means small, poorly fitted or top-dose-only effect; inactive means no such curve, though single readings can be large or run the other way; further: the source files actives as falling curves though it sought activators and does not explain the sign; nearly all actives have a fitted effect of over 65% in size
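Purified B. subtilis ClpP, 10 microg/mL final in Tris/HCl pH8 with KCl, BSA, glycerol and Tween-20, cleaved an Abz/nitrotyrosine-quenched decapeptide. Fluorescence (ex 320, em 430) was read at 0 and 20 min at room temperature. Delta was normalized to 5.8 microM ADEP and DMSO/no-enzyme controls.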
Sfp PPTase inh: inhibitors of Bacillus subtilis Sfp phosphopantetheinyl transferase | Q9F4F7 | Biochemical Sfp PPTase activity, qHTS | Potency, µM, most hits filed as inhibitors | 310,000 tested, 3.5% active;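 further: the enzyme is Sfp with the accession as filed and its product quenches rhodamine fluorescence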
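With Hepes-Na pH 7.6 buffer containing 10 mM MgCl2, Sfp (15 nM) modified BHQ-2-YbbR (12.5 uM) using rhodamine-CoA (5 uM). Two reads 30 minutes apart at 525/598 nm yielded each well's rate.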
TCR activator: activators of T cell receptors; AID 504894; primary human leukocytes, anti-CD3, IL-2 HTRF, 48 h; 330,000 tested, under 10 active; Potency, µM (series often up to 9.22 µM), actives largely listed as activators
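Readout: HTRF IL-2, Eu-cryptate/d2 antibody pair, 320nm excitation, 665nm emission. Stimulus: a-CD3 beads, no co-stimulation. Cells: primary human leukocytes. Exposure: 48 hr with compound.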
Hits are given with their value. Sampled rows, rich in hits. Any-hit rate of the full collection: about 4.2%. Unless noted, the call rests on the fitted dose curve; in most records, active means well fitted curve in the direction sought with a large enough effect; inconclusive means small, poorly fitted or top-dose-only effect, or another doubt; inactive means no such curve, though single readings can be large; an effect the other way counts as inactive or inconclusive.

Results for CC(C)(C)c1ccc(C(=O)O[C@H]2[C@H](Cc3ccccc3)NS(=O)(=O)[C@H]3C[C@@H]4C=C[C@]23O4)cc1 ?
uPA generation: inactive; ClpP mod: inactive; TCR activator: inactive

Results for COCCOC(=O)c1c(C)n(C)c2ccc(OC(=O)c3c(OC)cccc3OC)cc12 ?
uPA generation: inactive; ClpP mod: inactive; Sfp PPTase inh: 28µM; TCR activator: inactive

What do the screens show for `COc1ccc2ccccc2c1C1CC(=O)N2CN(C3CCCCC3)CSC2=C1C#N` (stereo not given)?
uPA generation: inactive; ClpP mod: inactive; Sfp PPTase inh: 13µM; TCR activator: inactive

How did CCN(CC)CC#CCOC(=O)[C@@](O)(c1ccccc1)C1CCCCC1 do in these assays?
Sfp PPTase inh: inactive

Results for COc1ccc(OC)c(-n2c(Cn3c(-c4ccccn4)nc4ccccc43)n[nH]c2=S)c1 ?
uPA generation: inactive; ClpP mod: inactive; Sfp PPTase inh: 25µM; TCR activator: inactive

How did CCn1c(O)c(N=Nc2ccc3ccccc3n2)c2ccccc21 do in these assays?
uPA generation: inactive; ClpP mod: inactive; Sfp PPTase inh: 22µM; TCR activator: inactive

How did Nc1nonc1-c1nc2ccccc2n1CC(=O)N/N=C/c1ccc(-c2cccc(C(=O)O)c2)o1 do in these assays?
uPA generation: inactive; Sfp PPTase inh: 1µM; TCR activator: inactive

How did CC1CCN(C(=O)CSc2nnc(-c3cc4ccccc4cc3O)n2Cc2ccco2)CC1 do in these assays?
ClpP mod: inactive; Sfp PPTase inh: 28µM; TCR activator: inactive

How did CC(C)Oc1ccc(OCCNC2CCCC2)cc1 do in these assays?
uPA generation: inactive; ClpP mod: inactive; Sfp PPTase inh: 50µM; TCR activator: inactive

How did CCc1c(C)c2ccccc2[nH]c1=O do in these assays?
ClpP mod: inactive

Results for Cc1ccccc1CN1[C@H](C)[C@H](c2ccccc2)OCCS1(=O)=O ?
ClpP mod: inactive

How did CN(C)CCN(Cc1ccccc1)S(=O)(=O)c1ccc2[nH]c(=O)ccc2c1 do in these assays?
ClpP mod: inactive

Results for COc1ccc(S(=O)(=O)N(CC(=O)NCCc2ccccc2)c2ccc(Cl)cc2)cc1 ?
ClpP mod: inactive

Results for COc1ccccc1C1=Nn2c(nnc2-c2ccccc2O)SC1 ?
Sfp PPTase inh: inactive

How did CCN(CC)C(=O)c1sc(NC(=O)c2ccncc2)c(C(=O)OC)c1C do in these assays?
uPA generation: inactive; ClpP mod: inactive; Sfp PPTase inh: 28µM; TCR activator: inactive

How did CCc1c(C)sc(NC(=O)CC#N)c1C#N do in these assays?
ClpP mod: inactive; Sfp PPTase inh: 32µM; TCR activator: inactive

What do the screens show for `CCC(=O)Nc1ccccc1-c1nc2ccccc2n(CC(=O)c2ccc(Br)cc2)c1=O`?
ClpP mod: inactive

How did O=S(=O)(c1ccc(F)cc1)N1CCN(CC(O)COc2ccccc2F)CC1 (stereo not given) do in these assays?
uPA generation: inactive; ClpP mod: inactive; Sfp PPTase inh: 56µM; TCR activator: inactive

What do the screens show for `CCOCCCn1c(SCC(=O)OCC)nc2c(sc3ccccc32)c1=O`?
ClpP mod: inactive

What do the screens show for `CCCCN(CC)CCCNC(=O)Cn1nc(CC)n2c(cc3sccc32)c1=O`?
ClpP mod: inactive

Results for CCCS(=O)(=O)N1CCN(C2Cc3ccccc3C2)CC1 ?
uPA generation: inactive; ClpP mod: inactive; Sfp PPTase inh: 89µM; TCR activator: inactive

How did Cc1ccc(-c2ccc(/C=C3\SC(N4CCOCC4)=NC3=O)o2)cc1 do in these assays?
uPA generation: inactive; Sfp PPTase inh: 40µM; TCR activator: inactive

How did Nc1ccc(N2CCN(C(=O)c3cccs3)CC2)cc1 do in these assays?
uPA generation: inactive; ClpP mod: inactive; Sfp PPTase inh: inactive; TCR activator: inactive

Results for CCCCn1c(SCC(=O)NCc2ccccc2)nc2ccc(N3CCOCC3)cc2c1=O ?
ClpP mod: inactive; Sfp PPTase inh: inactive; TCR activator: inactive

How did COC(=O)c1ccc(NC(=O)CCc2c(C)nc3ncnn3c2C)cc1 do in these assays?
uPA generation: inactive; ClpP mod: inactive; Sfp PPTase inh: inactive; TCR activator: inactive

How did CC1(CC(=O)N/N=C/c2ccc(-c3ccc(C(=O)O)cc3)o2)OCCO1 do in these assays?
uPA generation: inactive; ClpP mod: inconclusive; Sfp PPTase inh: inactive; TCR activator: inactive

How did COCCn1c(=O)[nH]c2cc(C(=O)NCCN3CCN(c4ccccc4F)CC3)ccc2c1=O do in these assays?
uPA generation: inactive; ClpP mod: inconclusive; Sfp PPTase inh: inactive; TCR activator: inactive

Results for COc1ccc(C=O)cc1COc1ccccc1F ?
uPA generation: inactive; ClpP mod: inactive; Sfp PPTase inh: inactive; TCR activator: inactive

How did COC(=O)c1ccc2c(=O)n(NC(C)=O)c(=S)[nH]c2c1 do in these assays?
ClpP mod: inactive; Sfp PPTase inh: 4µM; TCR activator: inactive

What do the screens show for `COc1ccc(/C=C2/C(=O)ON=C2C)cc1Cl`?
uPA generation: inactive; Sfp PPTase inh: 79µM; TCR activator: inactive

How did COc1cccc(OCc2ccc(Cl)cc2)c1C#N do in these assays?
uPA generation: 8.91µM; ClpP mod: inactive; Sfp PPTase inh: inactive; TCR activator: inactive

Results for c1cc(-c2ccc(N3CCOCC3)cc2)n2cnnc2c1 ?
ClpP mod: inactive

Results for Cc1nc2c(O)cccc2c(=O)[nH]1 ?
Sfp PPTase inh: 56µM

Results for O=C1OC(c2ccccc2)=C/C1=C/c1cccs1 ?
uPA generation: inactive; ClpP mod: inactive; Sfp PPTase inh: 50µM; TCR activator: inactive

What do the screens show for `CCOc1ccccc1-c1nnc2n1N=C(c1ccc(OC)c(OC)c1)CS2`?
Sfp PPTase inh: inactive

How did Fc1ccc(-c2nc(-c3cccs3)[nH]c2-c2ccc(F)cc2)cc1 do in these assays?
uPA generation: inactive; ClpP mod: inconclusive; Sfp PPTase inh: inactive; TCR activator: inactive

Results for O=C(Nc1ccc2nn(-c3ccccc3)nc2c1)c1ccco1 ?
uPA generation: inactive; ClpP mod: 32µM; Sfp PPTase inh: inactive; TCR activator: inactive

Results for CN(C)c1ccc(C(=S)NC2CCCCC2)cc1 ?
uPA generation: inconclusive; ClpP mod: inactive; Sfp PPTase inh: 20µM; TCR activator: inactive

What do the screens show for `CCOc1ccc(/C=C/c2ccc3ccccc3n2)cc1OCC`?
ClpP mod: inactive

Results for Nc1nc(Cl)nc2c1ncn2[C@H]1C[C@H](O)[C@@H](CO)O1 ?
uPA generation: 0.32µM; ClpP mod: inactive; Sfp PPTase inh: inactive; TCR activator: inactive
